Source: PubChem BioAssay (National Center for Advancing Translational Sciences (NCATS))
HEK cytotox: Cytotoxic Profiling in HEK 293 Cell Line of Diverse Libraries Using Quantitative High-Throughput Screening | AID 1345083, 2018 | 94,000 tested, 6.6% active | Potency, µM (titrated, usually from 115 µM), usual class: inhibitors | HEK 293 viability, ATP luminescence (CellTiter-Glo), 48-72 h; also: nearly all actives have a fitted effect of over 60% in size
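Luminescence from cellular ATP, measured with CellTiter-Glo, indicates HEK 293 viability. Cells plated at 250 cells/well are treated with compound for 48 or 72 hr at 37 degree Celsius before reagent addition.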
3T3 cytotox: Cytotoxic Profiling in NIH 3T3 Cell Line of Diverse Libraries Using Quantitative High-Throughput Screening | 94,000 tested, 4.3% active | NIH 3T3 viability, CellTiter-Glo ATP luminescence, 48-72 h | Potency, µM (titrated, usually from 96.7 µM), hits mostly inhibitors; also: nearly all actives have a fitted effect of over 55% in size
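Viability of NIH 3T3 cells after 48 or 72 hr compound treatment at 37 °C was assessed by CellTiter-Glo, with luminescence imaged following a 10 min room-temperature step.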
GPT2 inh: Primary qHTS assay for inhibitors of Glutamate pyruvate transaminase 2 (GPT2). Potency, µM (series often up to 57.7 µM), hits mostly inhibitors. 100,000 tested, 0.25% active. Recombinant GPT2, coupled pyruvate oxidase/HRP Amplex Red fluorescence; also: nearly all actives have a fitted effect of over 60% in size
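Fluorescence of coupled pyruvate oxidase/HRP/Amplex Red system (50uM Amplex, 30 min, dark) reports pyruvate formed by GPT2. Enzyme reaction: 10ng/uL GPT2, 2mM L-alanine, 250uM a-KG, 30 min room temperature, pH 7.5; 50uM AOA control.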
NPR1 antag: Natriuretic polypeptide receptor (hNpr1) antagonism - Primary qHTS. Potency, µM (highest dose often 46.3 µM), hits mostly inhibitors. AID 1347048, 2019. HEK293 hNpr1 GloSensor cGMP, ANP-stimulated luminescence. 76,000 tested, 1.6% active; calls by dose curve; also: nearly all actives have a fitted effect of over 60% in size
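Compound pre-incubated 30 min at room temperature on GloSensor-loaded HEK293 cells stably carrying hNpr1 and the pGS-40F cGMP biosensor. Stimulation uses hNppA at 0.1 nM final; luminescence is taken at baseline and 20 min post-agonist.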
FLuc inh: Firefly luciferase inhibition profiling of diverse chemical library using quantitative high-throughput screening; Luciferin 4-monooxygenase (Photinus pyralis), P08659; purified P. pyralis luciferase, luminescence, biochemical; Potency, µM (series often up to 115 µM), actives largely listed as inhibitors; 76,000 tested, 2.5% active; also: nearly all actives have a fitted effect of over 65% in size
Target sequence (P08659 whole entry, looked up): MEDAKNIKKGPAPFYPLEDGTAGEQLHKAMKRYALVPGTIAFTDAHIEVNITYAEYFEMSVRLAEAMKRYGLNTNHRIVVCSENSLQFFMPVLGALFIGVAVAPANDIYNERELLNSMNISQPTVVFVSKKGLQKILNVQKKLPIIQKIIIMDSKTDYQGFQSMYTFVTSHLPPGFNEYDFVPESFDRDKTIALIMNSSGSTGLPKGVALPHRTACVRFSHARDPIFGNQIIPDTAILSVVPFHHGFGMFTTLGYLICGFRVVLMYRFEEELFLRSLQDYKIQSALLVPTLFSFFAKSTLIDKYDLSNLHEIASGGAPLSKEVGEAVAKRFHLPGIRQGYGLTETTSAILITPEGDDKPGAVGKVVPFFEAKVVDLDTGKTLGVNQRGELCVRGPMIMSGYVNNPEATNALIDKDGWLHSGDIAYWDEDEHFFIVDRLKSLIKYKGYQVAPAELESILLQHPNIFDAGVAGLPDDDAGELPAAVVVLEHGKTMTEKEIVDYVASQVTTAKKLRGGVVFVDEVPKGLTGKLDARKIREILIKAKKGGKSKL
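Biochemical qHTS: compound (6-point titration) added to 10uM D-luciferin plus 10uM ATP in Tris acetate pH 7.5 buffer with Mg, Tween-20 and BSA, then purified enzyme at 10nM; light output imaged.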
Numbers stand for hits; n = inactive; u = inconclusive; x = not tested or not shown; [ ] = dose if it differs, or a comment. Only some compounds are listed: those with a hit (about 10% of all), similar ones and a draw of the others. Unless noted, calls follow the shape of the dose curve; as a rule, active = well fitted curve in the direction sought with a large enough effect; inconclusive = small, poorly fitted or top-dose-only effect, or another doubt; inactive = no such curve, though single readings can be large; an effect the other way counts as inactive or inconclusive.

SMILES | HEK cytotox | 3T3 cytotox | GPT2 inh | NPR1 antag | FLuc inh
O=C(NCc1ccc(F)cc1)N1CCCC(Cc2noc(-c3ccccn3)n2)C1 (stereo not drawn) | n | n | n | n | n
O=C([C@@H]1C[C@H](F)CN1S(=O)(=O)Cc1ccc(Cl)cc1)N1CCc2ccccc2C1 | u | 16µM | n | u | n
COc1ccc(OCC(O)CN2CCC(=O)N(C3CCCC3)Cc3ccccc32)cc1 (stereo not drawn) | 40µM | u | x | x | x
COc1ccc(Nc2cc3c(cn2)NCCN(Cc2ccccc2)C3)cn1 | u | u | u | n | n
Cc1nn(C(=O)CCC(=O)N2CCC(CCOc3ccccc3F)C2)c2ccccc12 (stereo not drawn) | n | n | n | n | n
CC(C)(C)CN[C@H]1C[C@@H](Cc2cc(COc3ccccc3)on2)C1(C)C | 22µM | 28µM | n | n | n
FC(F)(F)c1ccc(CN2CCNc3cc(Nc4cccnc4)ncc3C2)cc1 | 32µM | u | u | u | n
CC(C)CCN1C(=O)CC[C@]2(C(=O)N(C)Cc3ccco3)CCCC[C@@H]12 | u | n | n | n | n
Cc1ccc(OCCC2CCN(C(=O)Cc3c[nH]c4ccccc34)C2)cc1 (stereo not drawn) | 35µM | u | n | u | n
CN1C[C@@H](NC(=O)c2ccc3c(c2)OCO3)C[C@H]1c1nc(-c2ccc3ccccc3c2)no1 | 79µM | u | n | n | n
CCn1ncc(N2CCC(NC(=O)c3cccc(OC)c3OC)CC2)cc1=O | n | n | n | n | n
CC1CCN(C(=O)c2ccccc2OCC2CCCN(Cc3nccs3)C2)CC1 (stereo not drawn) | u | n | n | n | n
c1ccc(CO[C@H]2COCCN(c3nc4ccccc4s3)C2)cc1 | 112µM | u | n | n | u
COc1ccc(OCc2nc(C3CN(C(=O)Cc4c[nH]c5ccccc45)C3)no2)cc1 | 45µM | u | n | u | n
Cc1cccc(N2CCN(C(=O)c3ccc4c(c3)N(C(=O)c3ccccc3)CC4)CC2)c1C | 28µM | 32µM | n | n | n
O=c1cc2c(nn1Cc1cccc(Br)c1)CCCCC2 | u | u | u | n | 32µM
CC(C)N1C(=O)C2(CCCCC2)C1C(=O)NCc1cc(F)cc(F)c1 (stereo not drawn) | n | n | n | n | n
COc1ccc(CC(=O)N2CC(N3C(=O)c4c(c(C)nn4-c4ccccc4)C3C)C2)cc1 (stereo not drawn) | 40µM | u | x | x | x
COc1cccc(C(=O)N2CC(Oc3ccc(-c4noc(-c5ccccc5)n4)cc3)C2)c1 | n | n | n | n | n
COCCN(C)C(=O)C1(C)CN(Cc2ccccc2)Cc2ccc(NCC(C)C)nc21 (stereo not drawn) | 79µM | u | n | n | n
Cc1ccc(Nc2ccnc(N3CCC(NC(=O)c4ccccc4F)CC3)n2)cc1 | 50µM | u | n | x | x
Cc1ccccc1CN1CCC2(CC1)OC(=O)N(Cc1ccc(O)cc1)C2(C)c1ccccc1 (stereo not drawn) | 35µM | 32µM | n | n | n
OC(c1cccc(C(F)(F)F)c1)c1nc(Nc2cccc(Cl)c2)n[nH]1 (stereo not drawn) | 63µM | 50µM | n | u | n
O=C(NC1CCN(Cc2cccc(-c3cccs3)c2)CC1)c1ccc(F)cc1 | u | u | n | x | x
COc1ccccc1Nc1ccnc(N2CCC[C@H]2C(=O)NCc2ccc(C(F)(F)F)cc2)n1 | u | u | n | x | x
SMILES | HEK cytotox | 3T3 cytotox | GPT2 inh | NPR1 antag | FLuc inh
Cc1ccc(-c2noc([C@@H]3Cc4nc[nH]c4CN3C(=O)NC3CCCCC3)n2)cc1 | n | u | u | n | n
Cc1ccc(-c2noc([C@@H]3C[C@@H](O)CN3Cc3ccc(C(=O)O)cc3)n2)cc1F | n | n | n | n | 50.1µM
COc1cccc(-c2ccc(CN3CCCC3C(=O)NCc3ccccc3F)cc2)c1 (stereo not drawn) | u | u | n | x | x
COc1ccc(C(=O)N[C@H]2C[C@@H](c3nc(-c4ccccc4)no3)N(C)C2)cc1 | u | u | n | n | n
C[S+](=O)([O-])N1CCC(Cn2ccc3c(N4CCOCC4)nc(-c4ccccc4F)cc32)CC1 | u | n | n | n | n
O=C(NCC(F)(F)F)c1ccc2oc(-c3cccnc3)nc2c1 | u | n | n | x | x
O=C(N[C@H]1CCC[C@H]1O)C1(Oc2ccc(Cl)cc2)CCNCC1 | n | n | n[11.5 µM] | n | n
COc1ccc(C(=O)N2CCc3nc(-c4ccccc4)nc(-c4ccc(Cl)cc4)c3C2)cc1 | 22µM | u | n | x | x
COc1ccc(CCNC(=O)C2CCc3nnc(-c4ccc(F)cc4)n32)cc1 (stereo not drawn) | n | n | n | x | x
CN(Cc1ccccc1)C(=O)C1CCCN(Cc2cccc(-c3ccsc3)c2)C1 (stereo not drawn) | 39.8µM | u | x | x | x
COc1ccc(NC(=O)c2c(C)oc3ccn(Cc4cccc(F)c4)c(=O)c23)c(OC)c1 | u | u | n | n | n
O=C(Nc1ccc(F)cc1)c1ccc2nc(-c3ccccn3)oc2c1 | u | u | n | x | x
O=C(NC1CCCN(c2cc(-c3ccc(Cl)cc3)[nH]n2)C1)c1ccc2c(c1)OCO2 (stereo not drawn) | 45µM | u | n | n | u
Cc1ccc(-c2noc(CCCC(=O)N3CCC(c4nc(C(=O)N5CCCC5)c(C)o4)CC3)n2)cc1 | 35.5µM | u | n | x | x
CN(C)c1cc(=O)c2ccnc(-c3ccc(O)c(F)c3)c2o1 | n | 32µM | n | n | n
Cc1cc(NC(=O)Cn2c(-c3cccc(Cl)c3)nc(C)c(CCO)c2=O)no1 | u | u | n | n | n
Cc1ccc(S(=O)(=O)N[C@H]2CC(C)(C)[C@@H]3C[C@@](C)(O)CC[C@]23CCC(=O)NCCc2c[nH]c3ccccc23)cc1 | u | 79µM | n | n | n
Cc1noc(C2CC3(CCN(C(=O)c4cc(C)n(C)n4)CC3)CN2C)n1 (stereo not drawn) | n | n | n | x | x
O=[N+]([O-])c1cccc(-c2noc([C@@H]3C[C@@H](O)CN3Cc3ncc[nH]3)n2)c1 | n | n | n | n | n
Cc1noc2c(NCc3cccnc3)cc(-c3ccc(Cl)cc3)nc12 | 100µM | u | n | n | n
COc1ccc(-c2cc(C[C@H]3CNCC[C@H]3CC(=O)Nc3ccccc3)no2)cc1 | 44.7µM | 39.8µM | n | n | n
COc1ccc(-c2cc3[nH]ccc3c(C(=O)NCc3c(C)cc(C)[nH]c3=O)n2)cc1 | u | u | n | u | u
Oc1ccccc1CN1CCNc2cc(Nc3cccnc3)ncc2C1 | 63µM | u | n | n | u
CCN1CCC(CCNC(=O)C2N(C(C)C)C(=O)C23CCCCC3)CC1 (stereo not drawn) | n | n | n | n | n
